The supplement of paper PMC11732987, “Enantioselective OTUD7B fragment discovery through chemoproteomics screening and high-throughput optimisation” (Communications Chemistry, 2025)

Legend:
Assay in all cases: log2 ratio of Biotin-Ahx-Ub-VS probe labelling (fragment/DMSO); higher = less target engagement (more negative = stronger competition), active = hit call of the paper (q ≤ 0.05, log2 ratio ≤ -1)
Settings in all cases: compound concentration: 200 uM; treatment time: 3 h
USP34 = USP34 (UniProt Q70CQ2)
Procedure, shortened: (§1)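 Labelled DUBs from HEK293T lysate were NeutrAvidin-enriched, digested with LysC and trypsin, and run by diaPASEF LC-MS/MS. Before that, each 495 µg sample in Tris/CHAPS/IGEPAL buffer with protease inhibitors was treated in triplicate with fragment at 200 µM or vehicle for 3 h, then with Biotin-Ahx-Ub-VS at 0.5 µM final for 1 h. Values are average log2 ratios of fragment over vehicle by unpaired t-test, based on global-median-normalised Spectronaut label-free quantities from proteins with ≥2 unique peptides.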

USP36 = target: T1, USP36 (UniProt Q9P275)
T1 sequence (whole entry): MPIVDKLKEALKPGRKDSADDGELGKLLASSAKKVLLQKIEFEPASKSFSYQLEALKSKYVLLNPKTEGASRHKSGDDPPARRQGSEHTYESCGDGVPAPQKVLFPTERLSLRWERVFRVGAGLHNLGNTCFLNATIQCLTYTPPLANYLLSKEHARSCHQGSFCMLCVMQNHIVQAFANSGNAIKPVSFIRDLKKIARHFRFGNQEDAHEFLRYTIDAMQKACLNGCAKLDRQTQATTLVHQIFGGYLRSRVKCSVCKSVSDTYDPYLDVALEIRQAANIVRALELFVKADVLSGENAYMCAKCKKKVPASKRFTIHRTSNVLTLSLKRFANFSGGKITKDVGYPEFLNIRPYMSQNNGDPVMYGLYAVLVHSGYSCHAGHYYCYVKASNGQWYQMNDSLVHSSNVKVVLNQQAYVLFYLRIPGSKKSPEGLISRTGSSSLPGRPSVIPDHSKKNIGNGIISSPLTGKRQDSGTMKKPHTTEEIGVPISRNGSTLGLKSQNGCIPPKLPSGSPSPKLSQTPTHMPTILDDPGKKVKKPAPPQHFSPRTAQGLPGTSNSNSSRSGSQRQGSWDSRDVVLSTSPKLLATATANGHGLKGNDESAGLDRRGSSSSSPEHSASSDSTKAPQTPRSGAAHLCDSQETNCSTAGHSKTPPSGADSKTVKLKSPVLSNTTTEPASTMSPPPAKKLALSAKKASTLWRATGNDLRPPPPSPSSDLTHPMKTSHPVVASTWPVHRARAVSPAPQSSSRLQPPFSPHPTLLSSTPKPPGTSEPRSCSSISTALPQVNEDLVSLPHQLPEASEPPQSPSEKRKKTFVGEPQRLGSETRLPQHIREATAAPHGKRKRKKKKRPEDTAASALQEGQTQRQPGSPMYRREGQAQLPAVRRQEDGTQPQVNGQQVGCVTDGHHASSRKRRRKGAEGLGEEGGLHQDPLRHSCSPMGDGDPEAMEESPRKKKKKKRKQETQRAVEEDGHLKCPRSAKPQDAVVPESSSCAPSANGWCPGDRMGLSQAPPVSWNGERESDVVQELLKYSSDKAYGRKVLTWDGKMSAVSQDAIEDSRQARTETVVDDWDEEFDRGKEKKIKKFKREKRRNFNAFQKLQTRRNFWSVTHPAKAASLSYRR
Procedure, shortened: as §1

USP38 = target: T2, USP38 (UniProt Q8NB14)
T2 sequence (whole entry): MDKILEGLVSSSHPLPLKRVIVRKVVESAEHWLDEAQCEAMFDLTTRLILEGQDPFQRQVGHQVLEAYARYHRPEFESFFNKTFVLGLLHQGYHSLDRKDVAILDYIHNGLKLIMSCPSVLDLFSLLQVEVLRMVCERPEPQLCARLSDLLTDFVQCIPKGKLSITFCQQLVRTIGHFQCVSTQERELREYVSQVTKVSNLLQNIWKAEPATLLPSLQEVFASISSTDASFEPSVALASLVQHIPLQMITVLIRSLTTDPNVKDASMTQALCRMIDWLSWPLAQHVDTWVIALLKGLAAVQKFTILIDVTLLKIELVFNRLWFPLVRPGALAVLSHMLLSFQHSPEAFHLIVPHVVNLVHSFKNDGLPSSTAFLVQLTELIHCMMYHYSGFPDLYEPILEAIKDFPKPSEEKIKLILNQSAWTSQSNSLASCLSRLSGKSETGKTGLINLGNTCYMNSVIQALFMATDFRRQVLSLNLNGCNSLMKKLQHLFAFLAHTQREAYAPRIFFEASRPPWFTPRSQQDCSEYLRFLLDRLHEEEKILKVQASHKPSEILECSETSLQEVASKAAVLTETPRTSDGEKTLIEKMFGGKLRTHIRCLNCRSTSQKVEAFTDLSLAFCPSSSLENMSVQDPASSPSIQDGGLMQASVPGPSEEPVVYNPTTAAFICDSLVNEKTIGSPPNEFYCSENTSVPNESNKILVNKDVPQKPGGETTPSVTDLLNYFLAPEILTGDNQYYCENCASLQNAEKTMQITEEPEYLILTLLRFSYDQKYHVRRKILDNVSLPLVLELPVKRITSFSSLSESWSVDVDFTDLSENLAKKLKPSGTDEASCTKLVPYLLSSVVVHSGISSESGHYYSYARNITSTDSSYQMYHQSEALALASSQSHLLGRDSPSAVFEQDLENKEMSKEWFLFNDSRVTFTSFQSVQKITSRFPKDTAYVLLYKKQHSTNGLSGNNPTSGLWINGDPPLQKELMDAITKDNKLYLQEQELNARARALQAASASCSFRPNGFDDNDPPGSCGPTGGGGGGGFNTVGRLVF
Procedure, shortened: as §1

USP39 = target: T3, USP39 (UniProt Q53GS9)
T3 sequence (whole entry): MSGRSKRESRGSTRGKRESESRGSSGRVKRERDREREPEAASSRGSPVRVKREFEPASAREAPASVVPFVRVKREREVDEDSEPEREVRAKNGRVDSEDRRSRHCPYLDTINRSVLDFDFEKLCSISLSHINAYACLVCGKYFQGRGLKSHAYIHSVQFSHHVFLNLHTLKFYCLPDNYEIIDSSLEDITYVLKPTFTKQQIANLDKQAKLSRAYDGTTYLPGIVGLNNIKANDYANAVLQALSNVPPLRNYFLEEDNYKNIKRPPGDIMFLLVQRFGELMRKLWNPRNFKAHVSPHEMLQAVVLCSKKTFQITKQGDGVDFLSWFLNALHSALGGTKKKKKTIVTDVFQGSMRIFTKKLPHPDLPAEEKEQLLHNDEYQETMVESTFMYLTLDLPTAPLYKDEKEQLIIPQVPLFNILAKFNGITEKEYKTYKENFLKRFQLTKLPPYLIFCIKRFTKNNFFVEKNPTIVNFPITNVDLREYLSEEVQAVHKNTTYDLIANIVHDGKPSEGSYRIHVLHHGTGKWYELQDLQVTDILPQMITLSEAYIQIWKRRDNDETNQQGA
Procedure, shortened: as §1

USP4 = target: T4, USP4 (UniProt Q13107)
T4 sequence (whole entry): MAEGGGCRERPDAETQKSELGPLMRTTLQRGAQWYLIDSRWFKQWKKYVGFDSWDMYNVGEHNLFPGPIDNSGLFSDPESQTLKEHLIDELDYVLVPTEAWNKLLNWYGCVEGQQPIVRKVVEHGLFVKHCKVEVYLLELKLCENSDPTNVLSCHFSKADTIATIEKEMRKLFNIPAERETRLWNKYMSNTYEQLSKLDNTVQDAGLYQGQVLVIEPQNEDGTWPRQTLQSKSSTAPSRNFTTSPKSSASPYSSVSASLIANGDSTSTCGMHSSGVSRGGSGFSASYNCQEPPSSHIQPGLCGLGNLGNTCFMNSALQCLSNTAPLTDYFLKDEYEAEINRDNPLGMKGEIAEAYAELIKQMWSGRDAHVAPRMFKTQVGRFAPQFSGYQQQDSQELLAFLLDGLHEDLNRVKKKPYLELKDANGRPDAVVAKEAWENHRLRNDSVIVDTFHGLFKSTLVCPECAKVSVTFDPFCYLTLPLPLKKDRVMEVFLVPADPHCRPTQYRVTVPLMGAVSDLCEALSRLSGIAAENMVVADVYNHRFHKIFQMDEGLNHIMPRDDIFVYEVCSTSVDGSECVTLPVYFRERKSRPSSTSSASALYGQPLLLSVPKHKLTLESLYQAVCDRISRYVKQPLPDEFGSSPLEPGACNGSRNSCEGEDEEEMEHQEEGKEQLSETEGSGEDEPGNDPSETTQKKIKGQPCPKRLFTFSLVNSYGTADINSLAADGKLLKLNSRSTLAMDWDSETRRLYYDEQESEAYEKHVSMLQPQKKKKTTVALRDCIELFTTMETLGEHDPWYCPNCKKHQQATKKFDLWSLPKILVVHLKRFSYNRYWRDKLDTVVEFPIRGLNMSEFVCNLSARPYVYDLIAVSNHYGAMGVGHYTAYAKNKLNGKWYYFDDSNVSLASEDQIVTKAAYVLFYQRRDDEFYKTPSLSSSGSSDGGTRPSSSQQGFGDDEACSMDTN
Procedure, shortened: as §1

Measured: log2 ratio of Biotin-Ahx-Ub-VS probe labelling

Chain of USP34 (Q70CQ2 whole entry, the tested form may be a part): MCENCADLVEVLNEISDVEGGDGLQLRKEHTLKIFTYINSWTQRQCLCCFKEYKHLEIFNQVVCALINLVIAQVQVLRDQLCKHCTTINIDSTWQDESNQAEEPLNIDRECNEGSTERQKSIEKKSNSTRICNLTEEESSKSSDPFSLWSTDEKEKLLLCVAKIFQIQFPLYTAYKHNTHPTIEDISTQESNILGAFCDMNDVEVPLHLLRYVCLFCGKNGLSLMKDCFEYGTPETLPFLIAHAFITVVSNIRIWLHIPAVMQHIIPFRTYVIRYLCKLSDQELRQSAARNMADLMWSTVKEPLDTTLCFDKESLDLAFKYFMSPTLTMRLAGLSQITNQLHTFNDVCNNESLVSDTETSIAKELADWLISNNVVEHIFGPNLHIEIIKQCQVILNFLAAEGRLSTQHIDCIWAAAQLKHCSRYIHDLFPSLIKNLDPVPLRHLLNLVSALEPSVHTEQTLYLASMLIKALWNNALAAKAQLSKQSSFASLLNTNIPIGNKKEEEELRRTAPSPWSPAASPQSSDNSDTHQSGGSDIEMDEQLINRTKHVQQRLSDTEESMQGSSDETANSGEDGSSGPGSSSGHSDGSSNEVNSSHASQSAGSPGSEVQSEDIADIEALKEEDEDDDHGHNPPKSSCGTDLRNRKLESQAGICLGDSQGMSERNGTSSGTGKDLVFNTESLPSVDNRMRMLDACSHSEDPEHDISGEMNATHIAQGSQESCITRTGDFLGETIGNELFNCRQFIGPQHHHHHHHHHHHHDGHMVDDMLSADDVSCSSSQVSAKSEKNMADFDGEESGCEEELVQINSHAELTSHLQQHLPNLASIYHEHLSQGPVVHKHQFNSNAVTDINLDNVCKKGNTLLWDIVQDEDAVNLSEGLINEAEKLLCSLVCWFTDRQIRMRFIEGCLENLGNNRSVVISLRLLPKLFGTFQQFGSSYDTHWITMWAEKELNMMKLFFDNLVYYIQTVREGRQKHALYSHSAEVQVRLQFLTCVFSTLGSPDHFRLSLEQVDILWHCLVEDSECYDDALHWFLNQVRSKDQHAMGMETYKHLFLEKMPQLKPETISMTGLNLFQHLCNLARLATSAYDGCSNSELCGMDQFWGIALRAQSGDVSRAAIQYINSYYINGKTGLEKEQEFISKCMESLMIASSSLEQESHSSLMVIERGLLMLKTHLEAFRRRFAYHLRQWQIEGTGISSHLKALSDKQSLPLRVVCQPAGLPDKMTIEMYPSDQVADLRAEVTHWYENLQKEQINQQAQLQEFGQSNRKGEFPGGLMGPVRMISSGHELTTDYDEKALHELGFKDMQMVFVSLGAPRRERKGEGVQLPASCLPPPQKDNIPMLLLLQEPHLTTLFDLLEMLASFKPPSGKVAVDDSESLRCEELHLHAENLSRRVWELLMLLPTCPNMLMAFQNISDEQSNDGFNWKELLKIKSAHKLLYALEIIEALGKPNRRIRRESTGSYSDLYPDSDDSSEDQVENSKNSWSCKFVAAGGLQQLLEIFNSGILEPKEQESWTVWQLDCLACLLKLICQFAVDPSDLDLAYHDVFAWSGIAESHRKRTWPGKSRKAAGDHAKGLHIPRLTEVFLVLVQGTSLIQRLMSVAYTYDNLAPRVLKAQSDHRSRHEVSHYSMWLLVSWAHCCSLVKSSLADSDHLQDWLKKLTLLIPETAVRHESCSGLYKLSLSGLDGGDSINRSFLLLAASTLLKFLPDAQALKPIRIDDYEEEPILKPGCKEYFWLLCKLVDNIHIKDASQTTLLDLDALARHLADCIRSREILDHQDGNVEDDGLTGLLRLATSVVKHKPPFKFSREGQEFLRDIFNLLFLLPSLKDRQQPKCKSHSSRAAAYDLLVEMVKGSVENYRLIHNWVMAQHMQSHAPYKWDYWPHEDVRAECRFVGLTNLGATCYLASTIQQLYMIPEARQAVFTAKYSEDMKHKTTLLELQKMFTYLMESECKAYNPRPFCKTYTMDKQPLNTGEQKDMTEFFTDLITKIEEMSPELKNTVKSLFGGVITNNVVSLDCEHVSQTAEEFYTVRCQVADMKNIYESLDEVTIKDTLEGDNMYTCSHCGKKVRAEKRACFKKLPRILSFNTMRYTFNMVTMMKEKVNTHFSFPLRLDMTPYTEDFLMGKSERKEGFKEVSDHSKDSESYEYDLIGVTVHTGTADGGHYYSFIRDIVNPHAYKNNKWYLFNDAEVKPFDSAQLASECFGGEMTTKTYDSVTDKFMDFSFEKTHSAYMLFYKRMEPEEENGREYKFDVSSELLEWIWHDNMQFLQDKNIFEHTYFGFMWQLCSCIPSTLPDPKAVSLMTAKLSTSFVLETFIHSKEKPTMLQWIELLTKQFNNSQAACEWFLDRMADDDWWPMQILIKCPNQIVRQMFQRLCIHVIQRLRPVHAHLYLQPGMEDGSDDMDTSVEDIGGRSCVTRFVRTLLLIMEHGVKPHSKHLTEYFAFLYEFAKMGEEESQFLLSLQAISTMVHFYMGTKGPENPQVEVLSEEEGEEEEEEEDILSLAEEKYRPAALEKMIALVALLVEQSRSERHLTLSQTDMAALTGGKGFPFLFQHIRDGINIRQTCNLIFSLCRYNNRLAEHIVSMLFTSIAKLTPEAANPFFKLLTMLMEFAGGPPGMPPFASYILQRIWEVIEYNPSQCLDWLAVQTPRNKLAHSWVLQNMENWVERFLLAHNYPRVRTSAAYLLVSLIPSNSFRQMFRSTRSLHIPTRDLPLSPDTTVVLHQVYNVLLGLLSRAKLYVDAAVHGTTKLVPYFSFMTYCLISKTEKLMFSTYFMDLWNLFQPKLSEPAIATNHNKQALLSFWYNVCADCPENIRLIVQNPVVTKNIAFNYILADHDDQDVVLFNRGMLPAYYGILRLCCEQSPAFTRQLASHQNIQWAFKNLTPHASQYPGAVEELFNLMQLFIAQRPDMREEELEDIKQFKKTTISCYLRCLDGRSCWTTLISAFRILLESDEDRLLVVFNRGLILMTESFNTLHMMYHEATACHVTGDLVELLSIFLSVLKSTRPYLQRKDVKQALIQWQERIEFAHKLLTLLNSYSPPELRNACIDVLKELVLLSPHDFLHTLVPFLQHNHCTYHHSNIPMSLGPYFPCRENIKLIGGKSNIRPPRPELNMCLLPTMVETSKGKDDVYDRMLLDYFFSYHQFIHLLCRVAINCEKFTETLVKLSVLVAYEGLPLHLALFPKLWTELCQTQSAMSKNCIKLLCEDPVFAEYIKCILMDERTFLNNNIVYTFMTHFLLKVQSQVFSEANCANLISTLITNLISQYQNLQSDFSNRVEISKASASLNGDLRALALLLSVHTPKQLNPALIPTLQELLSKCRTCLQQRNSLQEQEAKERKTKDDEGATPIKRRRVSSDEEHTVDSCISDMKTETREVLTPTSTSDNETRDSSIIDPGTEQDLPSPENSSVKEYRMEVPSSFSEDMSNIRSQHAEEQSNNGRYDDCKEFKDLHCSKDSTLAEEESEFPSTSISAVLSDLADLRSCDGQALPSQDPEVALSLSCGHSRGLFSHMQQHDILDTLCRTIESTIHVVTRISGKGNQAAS

O=C(CCl)N1CCCC2CCCCC21 (stereo not given)
inactive: USP34 -0.14 | USP36 -0.176 | USP38 -0.0442 | USP39 -0.107 | USP4 -0.14
